This is a sample that favours compounds with a hit; in the whole collection about 4.5% have one here.
HTT prom inh: HTT promoter inhibition. HEK293 HTT promoter firefly luciferase reporter, 24 h. Potency, µM (titrated, usually from 57.5 µM), actives largely listed as inhibitors. hit rate 0.93% among 48,000; further: nearly all actives have a fitted effect of over 50% in size
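Luminescence was read after Dual-Glo reagent and a 10 min room-temperature incubation. Values were normalized to vehicle (0% activity) and zero RLU (-100% activity). Reporter HEK293 cells had been exposed to compounds (up to 57.5 uM final) for 24 h.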
NTMT1 inh: inhibitors of human N-terminal methyltransferase NTMT1; NTMT1 MTase-Glo SAH luminescence, purified enzyme; Potency, µM (series often up to 114 µM), actives largely listed as inhibitors; hit rate 2.5% among 59,000; AID 1645870; further: nearly all actives have a fitted effect of over 65% in size
Target sequence (Q9BV86 whole entry, looked up): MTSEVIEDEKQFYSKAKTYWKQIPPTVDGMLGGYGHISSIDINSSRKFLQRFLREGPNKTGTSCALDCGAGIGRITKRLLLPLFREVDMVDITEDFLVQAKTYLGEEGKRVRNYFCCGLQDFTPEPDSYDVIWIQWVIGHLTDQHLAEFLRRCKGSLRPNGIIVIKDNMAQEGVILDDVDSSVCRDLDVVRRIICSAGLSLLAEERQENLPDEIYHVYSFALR
SKOV3 invasion: blocks SKOV3ip1 adhesion and invasion in omental model; SKOV3ip1-GFP adhesion/invasion on 3D omental model, fluorescence; Potency, µM (series often up to 45.8 µM), actives largely listed as inhibitors; hit rate 0.1% among 46,000; further: nearly all actives have a fitted effect of over 65% in size
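qHTS, 4-pt dose (0.36-46 umol/L); SKOV3ip1-GFP, 1,200 cells/well, no FBS; primary omental fibroblast/mesothelial co-culture 48 h pre-grown; 2 h RT + 16 h 37 C; PBS wash, 4% PFA; GFP count 488/509 nm.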
HTT-AS act: activators of huntingtin-antisense promoter activity; HEK293 HTT-AS promoter firefly luciferase reporter, 24 h; response scale: percent change from vehicle, -100% = no light; Potency, µM (series often up to 57.5 µM), hits mostly activators; hit rate 0.24% among 48,000; further: nearly all actives have a fitted effect of over 55% in size
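HEK293 luciferase promoter-reporter cells (2,500/well) plated 24 h, then compounds added at up to 57.5 uM final for 24 h at 37 °C. Firefly luminescence by Dual-Glo, normalized to vehicle (0%) and zero RLU (-100%).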
DRV1 agonist: GPR32 (DRV1) agonism, beta-arrestin recruitment | CHO-K1 GPR32 beta-arrestin PathHunter luminescence, 90 min; zero percent set by DMSO-only wells | O75388 | activation, % at 76.9 µM | AID 1346428 | hit rate 2.5% among 48,000;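 active means activation of at least 60% and not above a set upper limit, about 1 call in 100 departs from these limits; inconclusive means activation of 40% to 60%, or above that upper limit; inactive means activation under 40%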
Target sequence (O75388 whole entry, looked up): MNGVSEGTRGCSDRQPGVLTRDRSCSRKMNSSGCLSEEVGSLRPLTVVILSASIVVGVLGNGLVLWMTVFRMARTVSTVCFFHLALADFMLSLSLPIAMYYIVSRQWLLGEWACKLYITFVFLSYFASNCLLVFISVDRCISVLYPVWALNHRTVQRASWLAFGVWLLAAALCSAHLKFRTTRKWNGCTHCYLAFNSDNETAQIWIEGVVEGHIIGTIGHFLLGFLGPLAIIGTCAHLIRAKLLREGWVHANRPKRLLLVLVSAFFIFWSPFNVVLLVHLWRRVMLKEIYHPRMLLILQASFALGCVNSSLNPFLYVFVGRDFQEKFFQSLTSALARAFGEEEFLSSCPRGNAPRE
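Using DMSO wells as EC0, agonist-induced signal was taken as chemiluminescence from beta-Gal reconstituted upon beta-arrestin recruitment to GPR32 in CHO-K1 cells after 90 min compound treatment.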
Hits are given with their value; ! = not confirmed by another sample. Unless noted, the call rests on the fitted dose curve; in most records, active means well fitted curve in the direction sought with a large enough effect; inconclusive means small, poorly fitted or top-dose-only effect, or another doubt; inactive means no such curve, though single readings can be large; an effect the other way counts as inactive or inconclusive.

Screening Cc1c(CNCc2ccc(OC(C)C)cc2)c(C(=O)O)c(C)n1Cc1ccc(Cl)cc1 returned HTT prom inh inactive, NTMT1 inh inconclusive, SKOV3 invasion inactive, HTT-AS act inactive and DRV1 agonist inactive.
For COc1cccc(NC(=O)CN2C(=O)CC(c3ccco3)Sc3ccccc32)c1 (stereo not given) the results were HTT prom inh inactive, NTMT1 inh inactive, SKOV3 invasion inactive, HTT-AS act inactive and DRV1 agonist inactive.
`COc1ccc(Nc2ncnc3sc4c(c23)CCCC4)cc1` gave HTT prom inh inactive, NTMT1 inh 22µM, SKOV3 invasion inactive, HTT-AS act inactive and DRV1 agonist 94.
Screening Cc1cc(C)c2sc(N3CCN(C(=O)c4ccc(N(C)C)cc4)CC3)nc2c1 returned HTT prom inh inactive, NTMT1 inh inactive, SKOV3 invasion inactive, HTT-AS act inactive and DRV1 agonist inactive.
`COc1ccc(NC(=O)Cc2csc(COc3cccc(C)c3)n2)cc1OC` gave HTT prom inh inconclusive, NTMT1 inh inactive, SKOV3 invasion inactive, HTT-AS act inactive and DRV1 agonist inactive.
For c1cncc(-c2ccc(CNc3nc(N4CCCC4)nc4ccccc34)cc2)c1 the results were NTMT1 inh 39.8µM.
For CCS(=O)(=O)c1ccccc1C(=O)N1CCN(c2nc3ccccc3s2)CC1 the results were HTT prom inh 14µM, NTMT1 inh inactive, SKOV3 invasion inactive, HTT-AS act inactive and DRV1 agonist inactive.
`CC(C)(C)c1ccc(NC(=O)N2CCN(c3ncccc3Cl)CC2)cc1` gave NTMT1 inh inactive.
COc1ccc(N2CCN(C(=O)C3CCCN(S(=O)(=O)c4ccc5c(c4)oc(=O)n5C)C3)CC2)cc1 (stereo not given) was read as HTT prom inh inactive, NTMT1 inh inactive, SKOV3 invasion inactive, HTT-AS act inactive and DRV1 agonist inactive.
Screening CCc1ccccc1NC(=O)c1ccc2c(c1)c(C)c(C)n2Cc1ccccc1 returned HTT prom inh inactive, NTMT1 inh inactive, SKOV3 invasion inactive, HTT-AS act inactive and DRV1 agonist inactive.
`CCCCCC(=O)Nc1ccc(NC(=O)c2cc3ccccc3o2)c(OC)c1` gave HTT prom inh inactive, NTMT1 inh inactive, SKOV3 invasion inactive, HTT-AS act inactive and DRV1 agonist 121.
For O=C(O)c1ccc(-c2noc(-c3ccccc3F)n2)cc1 the results were NTMT1 inh 22µM.
Screening COc1cccc(-c2cn3ncsc3n2)c1 returned HTT prom inh inactive, NTMT1 inh inconclusive, SKOV3 invasion inactive, HTT-AS act 2.5µM and DRV1 agonist inactive.
COc1ccc(N2C(=O)CSC23C(=O)N(CC(=O)Nc2ccccc2F)c2ccccc23)cc1 (stereo not given) was read as HTT prom inh inactive, NTMT1 inh inactive, SKOV3 invasion inactive, HTT-AS act inactive and DRV1 agonist inactive.
Screening CCN(CC)c1ccc(NC(=O)C2CCN(c3nnc(-n4cccc4)s3)CC2)c(C)c1 returned HTT prom inh inactive, NTMT1 inh inactive, SKOV3 invasion inactive, HTT-AS act inactive and DRV1 agonist 60.
`Cc1cccc(-n2c(C)cc(C(=O)C(=O)Nc3ccccc3F)c2C)c1C` gave HTT prom inh 8.91µM, NTMT1 inh inactive, SKOV3 invasion inactive, HTT-AS act inactive and DRV1 agonist inactive.
COc1cccc(CNS(=O)(=O)c2ccc(N3CCCCS3(=O)=O)cc2)c1 was read as HTT prom inh 16µM, NTMT1 inh inactive, SKOV3 invasion inactive, HTT-AS act inactive and DRV1 agonist inactive.
`COc1ccc(NS(=O)(=O)c2ccc(N3CCCCS3(=O)=O)cc2)cc1Cl` gave HTT prom inh 14µM, NTMT1 inh inactive, SKOV3 invasion inactive, HTT-AS act inactive and DRV1 agonist inactive.
Cc1ccc(C)c(N2CCN(S(=O)(=O)c3ccc(-c4coc(C)n4)cc3)CC2)c1 was read as HTT prom inh inactive, NTMT1 inh inactive, SKOV3 invasion inactive, HTT-AS act inactive and DRV1 agonist inactive.
CCCc1cc(=O)[nH]c(Nc2cc(C)cc(C)c2)n1 was read as SKOV3 invasion inactive and DRV1 agonist inactive.
Screening CCc1nnc2c(Nc3ccccc3Br)nc3ccccc3n12 returned HTT prom inh inactive, NTMT1 inh inactive, SKOV3 invasion inactive, HTT-AS act inactive and DRV1 agonist inactive.
`Cc1cc(C)c(NC(=O)Cn2c(=O)n(Cc3ccc(C(=O)NCc4ccco4)cc3)c(=O)c3sccc32)c(C)c1` gave HTT prom inh inconclusive, NTMT1 inh 50µM, SKOV3 invasion inactive, HTT-AS act inactive and DRV1 agonist inactive.
For O=C(CSc1cn(CCNC(=O)c2ccccc2F)c2ccccc12)Nc1ccc2c(c1)OCCO2 the results were HTT prom inh inactive, NTMT1 inh inactive, SKOV3 invasion inactive, HTT-AS act inactive and DRV1 agonist inconclusive.
For CCCN1CCC(c2cccc(S(C)(=O)=O)c2)CC1 the results were NTMT1 inh inactive.
Screening CCC(=O)N1CCc2cc(Br)cc(S(=O)(=O)N3CCCC(C(=O)Nc4ccc(OC)c(Cl)c4)C3)c21 (stereo not given) returned HTT prom inh inactive, NTMT1 inh inactive, SKOV3 invasion inactive, HTT-AS act inactive and DRV1 agonist inactive.
`NC(=O)C1CCN(c2ncc(Br)s2)CC1` gave NTMT1 inh 39.8µM.
O=C(NCCc1ccccc1)c1ccc(CSc2nc3cccnc3n2Cc2ccccc2F)cc1 was read as HTT prom inh inactive, NTMT1 inh inactive, SKOV3 invasion inactive, HTT-AS act inactive and DRV1 agonist inactive.
N=C(N)c1ccc2cc(OC(=O)c3ccc(N=C(N)N)cc3)ccc2c1 was read as HTT prom inh inactive, NTMT1 inh 79µM!, SKOV3 invasion inactive, HTT-AS act inactive and DRV1 agonist inactive.
Screening CCC1CN(C(=O)NCc2cccc(OC)c2)c2cc(Cl)ccc2O1 (stereo not given) returned HTT prom inh inactive, NTMT1 inh inactive, SKOV3 invasion inactive, HTT-AS act inactive and DRV1 agonist inactive.
`CCOc1cc(C(=O)NCCc2csc3nc(-c4ccccc4F)nn23)cc(OCC)c1OCC` gave HTT prom inh inactive, NTMT1 inh inactive, SKOV3 invasion inactive, HTT-AS act inconclusive and DRV1 agonist inactive.
COc1cc(CNC(=O)c2ccc3nc(Cc4ccccc4)oc3c2)cc(OC)c1OC was read as HTT prom inh 14.1µM, NTMT1 inh inactive, SKOV3 invasion inactive, HTT-AS act inactive and DRV1 agonist inactive.
Screening COc1ccc(-c2noc(N3CCC(C(=O)N4CCN(c5cccc(OC)c5)CC4)CC3)n2)cc1 returned HTT prom inh 2.24µM, NTMT1 inh inactive, SKOV3 invasion inactive, HTT-AS act inactive and DRV1 agonist inactive.
O=C(CN1CCN(Cc2ccc(F)cc2Cl)C1=O)NCCc1ccc(Cl)cc1 was read as HTT prom inh inactive, NTMT1 inh inactive, SKOV3 invasion inactive, HTT-AS act inactive and DRV1 agonist inactive.

Assay outcomes (PubChem BioAssay)
